# Records with an inconclusive call do not appear. Entries that show only a call come without a potency. Active and inactive are the calls of the source. Unless noted, the call rests on the fitted dose curve; in most records, active means well fitted curve in the direction sought with a large enough effect; inconclusive means small, poorly fitted or top-dose-only effect, or another doubt; inactive means no such curve, though single readings can be large; an effect the other way counts as inactive or inconclusive.
# Experiments:
# [1] = Natriuretic polypeptide receptor (hNpr1) antagonism - Pilot counterscreen GloSensor control cell line (AID 1347045; calls by dose curve; further: potency means the concentration at half of the fitted maximal effect)
# Procedure, shortened: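 Control counterscreen: luciferase cGMP-biosensor HEK293 cells (no Npr1) received compound for 30 min at room temperature after GloSensor substrate loading. Luminescence was measured before and 20 min after soluble guanylyl cyclase activation by 50 uM nitroprusside.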
# [2] = biological target: Atrial natriuretic peptide receptor 2 (Homo sapiens) (UniProt P20594); assay: Natriuretic polypeptide receptor (hNpr2) antagonism - Pilot subtype selectivity assay (AID 1347050; calls by dose curve)
# Chain of Atrial natriuretic peptide receptor 2 (Homo sapiens) (P20594 whole entry, looked up): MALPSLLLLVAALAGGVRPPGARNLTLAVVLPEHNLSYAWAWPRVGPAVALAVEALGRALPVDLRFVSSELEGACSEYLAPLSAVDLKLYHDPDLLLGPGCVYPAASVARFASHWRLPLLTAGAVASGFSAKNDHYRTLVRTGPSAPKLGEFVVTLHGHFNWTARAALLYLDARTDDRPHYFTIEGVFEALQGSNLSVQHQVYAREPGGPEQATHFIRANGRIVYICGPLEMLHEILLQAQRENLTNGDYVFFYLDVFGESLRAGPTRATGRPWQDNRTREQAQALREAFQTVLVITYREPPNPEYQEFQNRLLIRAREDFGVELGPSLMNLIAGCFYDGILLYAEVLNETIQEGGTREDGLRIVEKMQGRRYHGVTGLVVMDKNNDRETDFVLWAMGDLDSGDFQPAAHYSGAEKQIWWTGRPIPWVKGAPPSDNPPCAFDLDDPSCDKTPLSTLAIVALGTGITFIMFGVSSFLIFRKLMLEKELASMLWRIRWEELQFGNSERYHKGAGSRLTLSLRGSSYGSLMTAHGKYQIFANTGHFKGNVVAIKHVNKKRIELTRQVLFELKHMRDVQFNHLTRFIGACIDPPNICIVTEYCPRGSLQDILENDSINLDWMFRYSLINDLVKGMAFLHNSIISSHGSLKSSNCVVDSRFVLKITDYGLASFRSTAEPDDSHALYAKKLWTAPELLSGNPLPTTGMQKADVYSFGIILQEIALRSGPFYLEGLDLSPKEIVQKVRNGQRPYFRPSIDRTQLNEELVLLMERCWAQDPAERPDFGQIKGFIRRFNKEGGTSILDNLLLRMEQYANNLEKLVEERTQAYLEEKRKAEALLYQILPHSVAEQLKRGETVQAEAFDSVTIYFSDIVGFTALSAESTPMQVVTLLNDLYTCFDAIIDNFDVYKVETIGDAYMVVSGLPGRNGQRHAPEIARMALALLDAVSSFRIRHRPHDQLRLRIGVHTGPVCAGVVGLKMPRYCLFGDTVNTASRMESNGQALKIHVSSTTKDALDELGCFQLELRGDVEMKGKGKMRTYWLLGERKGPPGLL
# Procedure, shortened: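 Antagonist mode: compounds (LOPAC1280, seven 1:5 dilutions) added 30 min before 1 nM hNppC stimulation of hNpr2-HEK293 cGMP-sensor cells; luminescence read before and 20 min after agonist at ambient temperature.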
# [3] = NS1 protein of Zika virus - qHTS assay to identify small molecule inhibitors in human HEK 293 cells (AID 1347053); further: series mostly up to about 46 µM; nearly all actives have a fitted effect of over 55% in size
# Procedure, shortened: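 Read-out is a two-antibody TR-FRET for ZIKV NS1, normalized between uninfected cells and infected cells. Compound added 1 h before MR766 infection at MOI 0.5; human HEK 293 cells incubated 24 h, 37 C.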
# [4] = biological target: Parathyroid hormone/parathyroid hormone-related peptide receptor (Homo sapiens) (UniProt Q03431); assay: qHTS for PTHR1 Agonists: Optimization Screen against the NCGC LOPAC library (AID 1347079);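 further: GloSensor cAMP luminescence in HEK-293 GP2 cells expressing human PTHR1 with IBMX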
# Chain of Parathyroid hormone/parathyroid hormone-related peptide receptor (Homo sapiens) (Q03431 whole entry, looked up): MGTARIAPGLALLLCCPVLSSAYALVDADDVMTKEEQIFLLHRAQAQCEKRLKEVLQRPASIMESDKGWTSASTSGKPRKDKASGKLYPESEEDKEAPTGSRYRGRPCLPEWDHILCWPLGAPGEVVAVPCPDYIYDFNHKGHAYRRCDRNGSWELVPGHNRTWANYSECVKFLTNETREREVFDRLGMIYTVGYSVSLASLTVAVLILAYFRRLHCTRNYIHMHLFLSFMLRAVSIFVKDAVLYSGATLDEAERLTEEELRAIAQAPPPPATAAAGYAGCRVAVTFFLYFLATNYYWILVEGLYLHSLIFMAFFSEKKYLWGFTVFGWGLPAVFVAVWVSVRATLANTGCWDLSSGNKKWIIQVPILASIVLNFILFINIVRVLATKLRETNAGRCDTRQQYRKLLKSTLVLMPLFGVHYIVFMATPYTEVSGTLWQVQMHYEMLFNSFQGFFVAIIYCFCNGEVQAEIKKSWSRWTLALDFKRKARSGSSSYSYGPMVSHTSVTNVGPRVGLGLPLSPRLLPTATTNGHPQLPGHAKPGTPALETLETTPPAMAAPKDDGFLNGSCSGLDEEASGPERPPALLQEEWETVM
# Procedure, shortened: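 HEK-293 GP2 cells, PTHR1 + GloSensor cAMP; 3000 cells/well, o/n. Luciferin + IBMX 0.5mM each (stock), 1 hr 37C. Cpd titration, 1 hr 37C. Lum after 15 min RT. Ctrl M-PTH(1-15) top 10uM.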
# [5] = qHTS of pediatric cancer cell lines to identify multiple opportunities for drug repurposing: Primary screen for TC32 cells (AID 1347089); further: nearly all actives have a fitted effect of over 60% in size
# Procedure, shortened: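 A viability screen of TC32 cells was run over 48 h, with primary MIPE doses spanning 0.78 nM–46 µM and NPC doses 0.59 nM–46 µM. ATP luminescence (CellTiter-Glo) served as the read-out.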
# [6] = qHTS of pediatric cancer cell lines to identify multiple opportunities for drug repurposing: Primary screen for A673 cells (AID 1347092); further: nearly all actives have a fitted effect of over 45% in size; further: potency means the concentration at half of the fitted maximal effect
# Procedure, shortened: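 Titration-based qHTS on A673 cells: MIPE compounds spanned 11 points (0.78 nM to 46 µM final), NPC compounds 8 points (0.59 nM to 46 µM final). Viability after 48 h was measured by ATP luminescence.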
# [7] = qHTS of pediatric cancer cell lines to identify multiple opportunities for drug repurposing: Primary screen for SK-N-MC cells (AID 1347093); further: potency means the concentration at half of the fitted maximal effect
# Procedure, shortened: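 Metabolically active cells were quantified by ATP-dependent luminescence (CellTiter-Glo, 15 min at room temperature) following 48 h treatment. Cells had been plated at 500-1,000 per well and settled for 5 h beforehand.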
# [8] = qHTS of pediatric cancer cell lines to identify multiple opportunities for drug repurposing: Primary screen for U-2 OS cells (AID 1347096); further: nearly all actives have a fitted effect of over 50% in size
# Procedure, shortened: (§1)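 Cells (500-1,000/well) rested 5 h, then received compounds for 48 h; metabolically active cells were measured by CellTiter-Glo luminescence. Final concentrations spanned up to 46 µM (MIPE, 11-point) or 0.59 nM-46 µM (NPC, 8-point) in primary screens, 11-point in follow-ups.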
# [9] = qHTS of pediatric cancer cell lines to identify multiple opportunities for drug repurposing: Primary screen for Saos-2 cells (AID 1347097); further: nearly all actives have a fitted effect of over 40% in size; further: potency means the concentration at half of the fitted maximal effect
# Procedure, shortened: (§2)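 ATP-based luminescence (CellTiter-Glo) quantifies viability after a 48-hour exposure. Compounds are dosed across 8 or 11 final concentrations; DMSO and 2.3 µM bortezomib serve as controls.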
# [10] = qHTS of pediatric cancer cell lines to identify multiple opportunities for drug repurposing: Primary screen for SK-N-SH cells (AID 1347098); further: nearly all actives have a fitted effect of over 65% in size; further: potency means the concentration at half of the fitted maximal effect
# Procedure, shortened: as §1
# [11] = biological target: Atrial natriuretic peptide receptor 1 (Homo sapiens) (UniProt P16066); assay: Natriuretic polypeptide receptor (hNpr1) antagonism - Pilot screen (AID 1347049; calls by dose curve;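 further: HEK293 cells with hNpr1 and GloSensor cGMP luciferase stimulated by 0.1 nM hNppA; agonist-evoked cGMP luminescence read 20 min after hNppA addition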; further: potency means the concentration at half of the fitted maximal effect)
# Chain of Atrial natriuretic peptide receptor 1 (Homo sapiens) (P16066 whole entry, looked up): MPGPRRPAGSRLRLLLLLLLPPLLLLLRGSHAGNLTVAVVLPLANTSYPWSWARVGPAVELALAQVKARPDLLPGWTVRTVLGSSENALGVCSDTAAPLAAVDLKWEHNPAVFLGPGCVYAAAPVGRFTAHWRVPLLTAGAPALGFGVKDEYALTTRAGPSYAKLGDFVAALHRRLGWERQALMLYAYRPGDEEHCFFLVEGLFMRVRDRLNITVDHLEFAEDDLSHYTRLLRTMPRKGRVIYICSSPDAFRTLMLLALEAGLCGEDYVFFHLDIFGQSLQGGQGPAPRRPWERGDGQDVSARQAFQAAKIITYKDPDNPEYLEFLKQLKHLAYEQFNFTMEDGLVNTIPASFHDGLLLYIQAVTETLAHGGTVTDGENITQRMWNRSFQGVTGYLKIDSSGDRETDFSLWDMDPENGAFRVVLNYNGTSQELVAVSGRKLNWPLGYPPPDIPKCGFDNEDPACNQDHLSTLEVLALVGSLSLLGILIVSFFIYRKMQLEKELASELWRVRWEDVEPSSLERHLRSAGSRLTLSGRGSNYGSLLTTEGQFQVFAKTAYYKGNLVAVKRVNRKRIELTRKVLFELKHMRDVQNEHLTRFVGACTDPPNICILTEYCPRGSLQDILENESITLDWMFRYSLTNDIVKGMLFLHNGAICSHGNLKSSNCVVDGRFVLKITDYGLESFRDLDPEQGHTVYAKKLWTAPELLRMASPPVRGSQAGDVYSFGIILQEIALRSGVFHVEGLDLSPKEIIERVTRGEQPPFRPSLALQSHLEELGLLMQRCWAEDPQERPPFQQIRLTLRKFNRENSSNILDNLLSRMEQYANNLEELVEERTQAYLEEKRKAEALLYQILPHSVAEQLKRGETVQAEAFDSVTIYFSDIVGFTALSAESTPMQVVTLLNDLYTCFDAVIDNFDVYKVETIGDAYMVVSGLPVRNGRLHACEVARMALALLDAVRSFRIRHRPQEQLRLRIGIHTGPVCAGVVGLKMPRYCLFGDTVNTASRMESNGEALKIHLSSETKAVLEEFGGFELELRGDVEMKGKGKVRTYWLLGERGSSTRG
# Procedure, shortened: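 Receptor antagonism read as cGMP-dependent luminescence in hNpr1/pGS-40F HEK293 cells: pre-read after 30 min compound exposure, post-read 20 min after hNppA agonist at 0.1 nM final, all at room temperature, protected from light; A-71915 titration as control.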
# [12] = biological target: T1, Tyrosine-protein phosphatase non-receptor type substrate 1 (Homo sapiens) + Leukocyte surface antigen CD47 (Homo sapiens) (UniProt P78324+Q08722); assay: CD47-SIRPalpha protein protein interaction - LANCE assay qHTS validation (AID 1347057; active means well fitted curve in the direction sought with a large enough effect in the signal ratio, with a control signal flat, not every such curve was filed as active; the % refers to the signal ratio; further: series mostly up to about 38 µM)
# T1 sequence (P78324 whole entry, looked up, the tested form may be a part): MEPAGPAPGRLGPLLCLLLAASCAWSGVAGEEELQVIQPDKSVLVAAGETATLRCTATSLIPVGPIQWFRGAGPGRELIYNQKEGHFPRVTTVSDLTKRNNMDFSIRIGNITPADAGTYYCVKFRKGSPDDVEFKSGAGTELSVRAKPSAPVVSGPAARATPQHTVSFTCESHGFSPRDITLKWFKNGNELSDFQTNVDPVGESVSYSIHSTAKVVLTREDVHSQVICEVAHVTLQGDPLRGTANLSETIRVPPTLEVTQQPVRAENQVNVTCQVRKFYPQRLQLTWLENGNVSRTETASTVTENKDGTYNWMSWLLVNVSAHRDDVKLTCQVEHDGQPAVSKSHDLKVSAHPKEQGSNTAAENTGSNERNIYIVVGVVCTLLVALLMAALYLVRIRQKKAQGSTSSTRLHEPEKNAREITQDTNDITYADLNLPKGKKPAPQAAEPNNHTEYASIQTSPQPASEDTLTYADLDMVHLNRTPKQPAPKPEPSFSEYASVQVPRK
# T1 sequence (Q08722 whole entry, looked up, the tested form may be a part): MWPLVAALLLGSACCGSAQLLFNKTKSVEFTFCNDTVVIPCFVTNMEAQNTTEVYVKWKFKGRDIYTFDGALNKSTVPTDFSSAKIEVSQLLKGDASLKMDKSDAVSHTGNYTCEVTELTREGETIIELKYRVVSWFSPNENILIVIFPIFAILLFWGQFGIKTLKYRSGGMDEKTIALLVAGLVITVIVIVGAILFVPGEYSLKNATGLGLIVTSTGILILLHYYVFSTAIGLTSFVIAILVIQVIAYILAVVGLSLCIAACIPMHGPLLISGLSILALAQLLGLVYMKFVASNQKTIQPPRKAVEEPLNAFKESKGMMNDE
# Procedure, shortened: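 Inhibition of soluble CD47/SIRPalpha ectodomain association by titrated compounds, measured as 665/615 nm time-resolved FRET ratio after sequential 30 min room-temperature incubations.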
# [13] = biological target: T1, Tyrosine-protein phosphatase non-receptor type substrate 1 (Homo sapiens) + Leukocyte surface antigen CD47 (Homo sapiens); assay: CD47-SIRPalpha protein protein interaction - HTRF assay qHTS validation (AID 1347058; active means well fitted curve in the direction sought with a large enough effect in the signal ratio, not every such curve was filed as active; the % refers to the signal ratio; further: series mostly up to about 38 µM)
# Procedure, shortened: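 Soluble extracellular domains (6His-CD47, Avi-tag-biotinylated SIRPalpha) in PBS pH 7.4 with 0.05% IGEPAL CA-630. Compounds were preincubated 30 min at RT with CD47 and anti-His-Eu, then SIRPalpha and SAV-XL665 were added. TR-FRET 665/615 ratio.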
# [14] = biological target: T1, Tyrosine-protein phosphatase non-receptor type substrate 1 (Homo sapiens) + Leukocyte surface antigen CD47 (Homo sapiens); assay: CD47-SIRPalpha protein protein interaction - Alpha assay qHTS validation (AID 1347059);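 further: bead proximity luminescence from CD47 binding SIRPalpha after compound preincubation with SIRPalpha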; further: potency means the concentration at half of the fitted maximal effect
# Procedure, shortened: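 AlphaScreen signal between CD47-His (12.5 nM) and biotin-SIRPalpha (25 nM) soluble extracellular domains, bead-captured via Ni-NTA and streptavidin. Compounds, in 7-point titrations, met SIRPalpha 30 min before CD47; PBS pH 7.4 with 0.05% IGEPAL.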
# [15] = qHTS of pediatric cancer cell lines to identify multiple opportunities for drug repurposing: Primary screen for DAOY cells (AID 1347090); further: nearly all actives have a fitted effect of over 55% in size; further: potency means the concentration at half of the fitted maximal effect
# Procedure, shortened: (§3)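 Cell viability, CellTiter-Glo luminescence; 500-1,000 cells/well, 8- or 11-point titration, 48 h compound exposure at 37 degrees C, 5% CO2. Controls: DMSO neutral, bortezomib 2.3 µM final as positive.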
# [16] = qHTS of pediatric cancer cell lines to identify multiple opportunities for drug repurposing: Primary screen for SJ-GBM2 cells (AID 1347091); further: potency means the concentration at half of the fitted maximal effect
# Procedure, shortened: as §3
# [17] = qHTS of pediatric cancer cell lines to identify multiple opportunities for drug repurposing: Primary screen for BT-37 cells (AID 1347094); further: potency means the concentration at half of the fitted maximal effect
# Procedure, shortened: as §2
# [18] = qHTS of pediatric cancer cell lines to identify multiple opportunities for drug repurposing: Primary screen for NB-EBc1 cells (AID 1347095); further: potency means the concentration at half of the fitted maximal effect
# Procedure, shortened: as §2
# [19] = qHTS of pediatric cancer cell lines to identify multiple opportunities for drug repurposing: Primary screen for NB1643 cells (AID 1347099); further: nearly all actives have a fitted effect of over 50% in size; further: potency means the concentration at half of the fitted maximal effect
# Procedure, shortened: as §2
# [20] = qHTS of pediatric cancer cell lines to identify multiple opportunities for drug repurposing: Primary screen for LAN-5 cells (AID 1347100); further: potency means the concentration at half of the fitted maximal effect
# Procedure, shortened: as §1
SMILES,Potency [1],Potency [2],Potency [3],outcome [4],Potency [5],Potency [6],Potency [7],Potency [8],Potency [9],Potency [10],Potency [11],outcome [12],outcome [13],Potency [14],Potency [15],Potency [16],Potency [17],Potency [18],Potency [19],Potency [20]
OC(CN1CCN(c2cccc(Cl)c2)CC1)C(c1ccccc1)c1ccccc1 (centres undefined),inactive,inactive,inactive,inactive,inactive,18.7 µM (active),10.5 µM (active),inactive,18.7 µM (active),15.2 µM (active),–,–,–,–,–,–,–,–,–,–
COc1cc2c(cc1OC)C1CC(=O)C(CC(C)C)CN1CC2 (centres undefined),inactive,inactive,inactive,inactive,inactive,–,inactive,inactive,inactive,inactive,inactive,inactive,inactive,inactive,inactive,inactive,inactive,inactive,inactive,inactive
Nc1nc(OCc2ccccc2)c2[nH]cnc2n1,inactive,inactive,inactive,inactive,inactive,–,–,inactive,–,–,inactive,inactive,inactive,inactive,inactive,–,–,18.7 µM (active),–,inactive
O=C1c2ccccc2-c2n[nH]c3cccc1c23,inactive,inactive,inactive,inactive,inactive,1.87 µM (active),2.64 µM (active),inactive,–,5.41 µM (active),–,–,–,inactive,–,–,3.43 µM (active),–,2.96 µM (active),–
C[C@@H](N)C1CCC(C(=O)Nc2ccncc2)CC1 (some centres undefined),–,inactive,inactive,inactive,–,–,–,inactive,–,–,–,inactive,inactive,inactive,inactive,7.43 µM (active),inactive,–,inactive,inactive
O=c1c(O)c(-c2ccc(O)cc2O)oc2cc(O)cc(O)c12,inactive,inactive,inactive,inactive,–,inactive,inactive,inactive,–,inactive,inactive,–,–,1.85 µM (active),inactive,–,inactive,inactive,inactive,inactive
Nc1ccn([C@@H]2O[C@H](CO)[C@@H](O)C2O)c(=O)n1 (some centres undefined),inactive,inactive,inactive,inactive,inactive,–,inactive,inactive,inactive,inactive,inactive,–,–,–,inactive,inactive,inactive,–,inactive,inactive
O=c1ccc2ccc(O)c(O)c2o1,inactive,inactive,inactive,inactive,–,–,–,inactive,inactive,–,inactive,inactive,–,inactive,7.43 µM (active),–,inactive,–,–,–
Cc1cc(O)c2c(c1)C(=O)c1cc(O)cc(O)c1C2=O,–,–,inactive,inactive,inactive,inactive,–,–,inactive,inactive,23.9 µM (active),inactive,–,inactive,–,inactive,inactive,–,–,–
CC(=O)N1CCN(c2ccc(OC[C@H]3CO[C@](Cn4ccnc4)(c4ccc(Cl)cc4Cl)O3)cc2)CC1,18.5 µM (active),inactive,inactive,inactive,–,–,23.5 µM (active),inactive,33.2 µM (active),inactive,inactive,inactive,inactive,–,–,–,–,–,inactive,18.7 µM (active)
Nc1nc(N)c(N=O)c(OCC2CCCCC2)n1,inactive,inactive,inactive,inactive,–,–,3.32 µM (active),–,18.7 µM (active),24.1 µM (active),inactive,–,–,inactive,–,–,–,–,18.7 µM (active),–
O=C(CCc1ccc(O)cc1)c1c(O)cc(O)cc1O,–,inactive,inactive,inactive,inactive,–,0.118 µM (active),inactive,inactive,inactive,inactive,inactive,inactive,inactive,0.118 µM (active),–,–,–,–,6.62 µM (active)
Oc1ccc(-c2nc(-c3ccc(F)cc3)c(-c3ccncc3)[nH]2)cc1,inactive,inactive,inactive,inactive,–,–,2.35 µM (active),inactive,–,–,–,inactive,–,inactive,23.5 µM (active),–,inactive,inactive,10.5 µM (active),–
CN(C)CCCC1(c2ccc(F)cc2)OCc2cc(C#N)ccc21 (centres undefined),inactive,inactive,inactive,inactive,inactive,29.6 µM (active),11.8 µM (active),inactive,–,–,inactive,inactive,inactive,inactive,–,inactive,–,–,16.6 µM (active),–
O=c1c(O)c(-c2cc(O)c(O)c(O)c2)oc2cc(O)cc(O)c12,inactive,inactive,inactive,inactive,inactive,–,–,inactive,–,inactive,–,inactive,–,inactive,inactive,inactive,–,inactive,inactive,–
